PubChem BioAssay (EPA / NIEHS)
Several values for one entry are separate records, joined by “and”; a condition that tells them apart may be missing. Equal values may be shown once. Inconclusive results are not listed. Activity calls are given as the source filed them. How the source made its calls, unless noted: active means hit-call score of the fitted dose curve at least 0.9, where 1 is the maximum; inconclusive means response in the unintended direction; inactive means score below 0.9.

Assays:
[1] = read-out: ABC Transporter (ABCB1), ABCB1 (gene 5243); assay: CLD_ABCB1_6hr: CellzDirect (CLD) Gene Expression Assay for ABC Transporter (ABCB1) at 6 hours (AID 2283659);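 further: hits raise ABCB1 transcript above the DMSO vehicle baseline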
In short: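 Primary human hepatocytes (two donor preparations) dosed daily for two days with chemicals at multiple concentrations, 0.2% DMSO vehicle; harvested 6 h post-dose. ABCB1 mRNA induction quantified by qNPA chemiluminescence; gain-of-signal fitted versus DMSO.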

[2] = Tanguay_ZF_120hpf_TR_legacy: (Legacy) Oregon State University Tanguay Lab 120 Hour Post-fertilization zebrafish Assay for Touch Response (AID 2283667)
In short: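 5D WT embryos; static exposure to 120 hpf, 28C, sealed/dark; DMSO 0.64% v/v final. TR scored present/absent; dead embryos excluded. Pos ctrl 5uM trimethyltin chloride.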

[3] = read-out: sulfotransferase (SULT2A), SULT2A1 (gene 6822); assay: CLD_SULT2A_6hr: CellzDirect (CLD) Gene Expression Assay for sulfotransferase (SULT2A) at 6 hours (AID 2283669);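 further: hits raise transcript level above the DMSO vehicle baseline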
In short: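 Primary human hepatocytes from two donor preparations were dosed daily with chemicals or 0.2% DMSO and harvested at 6 h. Transcript induction read by qNPA chemiluminescence, fitted for gain of signal relative to DMSO; morphology-based cytotoxicity annotated.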

[4] = CLD_ACTIN_6hr: CellzDirect (CLD) Gene Expression Assay for Baseline Control (Actin) at 6 hours (AID 2283676);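 further: active means increased actin mRNA relative to DMSO vehicle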
In short: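 Primary human hepatocytes dosed with fresh chemical solutions (vehicle 0.2% DMSO), harvested at 6 h. Actin mRNA quantified by quantitative nuclease protection assay with chemiluminescent read-out, as background control relative to DMSO.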

[5] = read-out: Broad substrate specificity ATP-binding cassette transporter ABCG2 (Homo sapiens) (UniProt Q9UNQ0); assay: CLD_ABCG2_6hr: CellzDirect (CLD) Gene Expression Assay for ABC Transporter (ABCG2) at 6 hours (AID 2283660)
In short: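 Primary human hepatocytes dosed daily with chemicals at multiple concentrations (0.2% DMSO vehicle), harvested 6 h after dosing. ABCG2 mRNA induction read by quantitative nuclease protection assay (qNPA) chemiluminescence; gain of signal fitted against DMSO baseline.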

[6] = test system: Thyroperoxidase (TPO), gene 54314; assay: CCTE_Simmons_AUR_rTPO: CCTE's Amplex UltraRed Assay for Thyroperoxidase (TPO) Inhibition, Simmons Lab (AID 2283662);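 on AC50: potency for loss of signal meaning inhibition of peroxidase activity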
In short: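 Rat thyroid microsomes (5 ug protein) with 25 uM Amplex UltraRed and 300 uM H2O2 in 200 mM phosphate buffer, 30 min at 37C in dark; fluorescence 544/590 nm. Eight concentrations, 5 nM–87.5 uM final, 0.5% DMSO, triplicate biological replicates.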

[7] = read-out: xenobiotic metabolism (CYP2C9), CYP2C9 (gene 1559); assay: CLD_CYP2C9_6hr: CellzDirect (CLD) Gene Expression Assay for xenobiotic metabolism (CYP2C9) at 6 hours (AID 2283664)
In short: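 Primary human hepatocytes dosed daily with test chemicals at multiple concentrations; harvested at 6 h. CYP2C9 mRNA induction measured by qNPA chemiluminescence. Gain of signal fitted against 0.2% DMSO vehicle; cytotoxicity annotated from phase-contrast morphology.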

[8] = CCTE_Simmons_CellTiterGLO_HEK293T: Viability Assessment in CCTE's Assays for Thyroperoxidase (TPO) Inhibition, Simmons Lab (AID 2283665);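 on AC50: cells exposed to compound for 24 h before readout; actives reduce ATP signal below DMSO vehicle meaning cytotoxicity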
In short: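 HEK293T cells in DMEM with 1% FBS, dosed 24 h at 37C with 8 concentrations, 5 nM–87.5 uM final, 0.5% DMSO. ATP measured by CellTiter Glo luminescence; loss of signal vs DMSO, three biological replicates.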

[9] = read-out: alkyl and aryl transferase (GSTA2), GSTA2 (gene 2939); assay: CLD_GSTA2_6hr: CellzDirect (CLD) Gene Expression Assay for alkyl and aryl transferase (GSTA2) at 6 hours (AID 2283666)
In short: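 Primary human hepatocytes from two donor preparations were dosed daily with fresh compound at multiple concentrations, 0.2% DMSO vehicle. GSTA2 mRNA was measured at 6 hours by qNPA chemiluminescence; induction fitted relative to DMSO, with cytotoxicity flagged morphologically.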

[10] = read-out: Cytochrome P450 2C19 (Homo sapiens) (UniProt P33261); assay: CLD_CYP2C19_6hr: CellzDirect (CLD) Gene Expression Assay for xenobiotic metabolism (CYP2C19) at 6 hours (AID 2283678)
In short: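 Primary human hepatocytes from two donor preparations were dosed daily, with 0.2% DMSO as vehicle, and harvested 6 h after dosing. CYP2C19 mRNA induction was measured by qNPA chemiluminescence and fitted as gain of signal against DMSO.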

[11] = read-out: solute carrier (SLC10A1), SLC10A1 (gene 6554); assay: LTEA_HepaRG_SLC10A1: Life Technologies and Expression Analysis (LTEA) Assay for solute carrier (SLC10A1) using HepaRG (AID 2283657; active means hit-call score of the fitted dose curve at least 0.9, where 1 is the maximum; inactive means score below 0.9); details: mRNA level, 48 h; actives raise or lower the signal
In short: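 Transcript levels were measured by qRT-PCR after human HepaRG cells received test chemical for 48 hours, up to 100 uM in half-log dilutions. Values come from bidirectional concentration-response fitting relative to 0.5% DMSO vehicle.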

[12] = read-out: matrix metalloproteinase-1 (MMP1), MMP1 (gene 4312); assay: LTEA_HepaRG_MMP1: Life Technologies and Expression Analysis (LTEA) Assay for matrix metalloproteinase-1 (MMP1) using HepaRG (AID 2283658; active means hit-call score of the fitted dose curve at least 0.9, where 1 is the maximum; inactive means score below 0.9); details: mRNA level, 48 h; actives raise or lower the signal
In short: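 qRT-PCR (TaqMan, Fluidigm arrays) of MMP1 transcript, normalized against three housekeeping genes and fitted in both directions relative to 0.5% DMSO vehicle. Human HepaRG cultures received duplicate 48 h exposures across 8 points, highest 100 uM with half-log steps.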

[13] = read-out: organic anion transporter (SLCO1B1), SLCO1B1 (gene 10599); assay: CLD_SLCO1B1_6hr: CellzDirect (CLD) Gene Expression Assay for organic anion transporter (SLCO1B1) at 6 hours (AID 2283668);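 further: active means mRNA induction above DMSO baseline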
In short: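 Primary human hepatocytes dosed daily with test chemicals (multiple concentrations) in 0.2% DMSO vehicle; harvested at 6 h. SLCO1B1 mRNA quantified by qNPA chemiluminescence, fitted as gain-of-signal versus DMSO; cytotoxicity from phase-contrast morphology flagged alongside.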

[14] = read-out: Cytochrome P450 (CYP24A1_1), CYP24A1 (gene 1591); assay: LTEA_HepaRG_CYP24A1_1: Life Technologies and Expression Analysis (LTEA) Assay for Cytochrome P450 (CYP24A1_1) using HepaRG (AID 2283671; active means hit-call score of the fitted dose curve at least 0.9, where 1 is the maximum; inactive means score below 0.9); details: mRNA level, 48 h; actives raise or lower the signal
In short: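 In this test, gene induction or suppression of CYP24A1 in human HepaRG liver cells is measured by qRT-PCR after 48 h chemical treatment (eight concentrations, maximum 100 uM). Values are fitted bidirectionally relative to DMSO.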

[15] = read-out: Cytochrome P450 2B6 (Homo sapiens) (UniProt P20813); assay: CLD_CYP2B6_6hr: CellzDirect (CLD) Gene Expression Assay for xenobiotic metabolism (CYP2B6) at 6 hours (AID 2283677);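 further: actives raise CYP2B6 transcript above DMSO baseline so AC50 marks an inducer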
In short: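 Primary human hepatocytes dosed with chemicals at multiple concentrations, vehicle 0.2% DMSO; CYP2B6 mRNA induction measured 6 h after dosing by quantitative nuclease protection assay with chemiluminescence, gain of signal fitted relative to DMSO.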

[16] = read-out: xenobiotic metabolism (CYP1A1), CYP1A1 (gene 1543); assay: CLD_CYP1A1_6hr: CellzDirect (CLD) Gene Expression Assay for xenobiotic metabolism (CYP1A1) at 6 hours (AID 2283661);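 on AC50: potency for transcript induction above DMSO vehicle baseline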
In short: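 Primary human hepatocytes from two donors, compound versus 0.2% DMSO vehicle. CYP1A1 mRNA measured 6 h after dosing by quantitative nuclease protection assay with chemiluminescent read-out; induction fitted relative to DMSO, cytotoxicity flagged by microscopy.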

[17] = read-out: glucuronosyltransferase (UGT1A1), UGT1A1 (gene 54658); assay: CLD_UGT1A1_6hr: CellzDirect (CLD) Gene Expression Assay for glucuronosyltransferase (UGT1A1) at 6 hours (AID 2283672)
In short: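 Primary human hepatocytes from two donor preparations, dosed with fresh solutions in 0.2% DMSO, harvested at 6 h. UGT1A1 mRNA measured by qNPA chemiluminescence; induction fitted upward versus DMSO.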

[18] = read-out: xenobiotic metabolism (CYP1A1), CYP1A1 (gene 1543); assay: CLD_CYP1A1_24hr: CellzDirect (CLD) Gene Expression Assay for xenobiotic metabolism (CYP1A1) at 24 hours (AID 2283673);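 further: CYP1A1 mRNA level by quantitative nuclease protection with chemiluminescence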
In short: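 Primary human hepatocytes dosed daily with fresh solutions in 0.2% DMSO vehicle. mRNA measured at 24 h by quantitative nuclease protection assay with chemiluminescence; gain-of-signal fit versus DMSO, with morphology-based cytotoxicity flags.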

[19] = read-out: xenobiotic metabolism (CYP1A2), CYP1A2 (gene 1544); assay: CLD_CYP1A2_6hr: CellzDirect (CLD) Gene Expression Assay for xenobiotic metabolism (CYP1A2) at 6 hours (AID 2283663);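 on AC50: potency is for induction meaning a rise in mRNA above DMSO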
In short: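 Primary human hepatocytes from two donor preparations, dosed daily with multiple concentrations in 0.2% DMSO and harvested at 6 h. CYP1A2 mRNA induction measured by chemiluminescent qNPA, gain of signal fitted against DMSO; cytotoxicity flagged morphologically.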

Broad substrate specificity ATP-binding cassette transporter ABCG2 (Homo sapiens), sequence (Q9UNQ0 whole entry, looked up): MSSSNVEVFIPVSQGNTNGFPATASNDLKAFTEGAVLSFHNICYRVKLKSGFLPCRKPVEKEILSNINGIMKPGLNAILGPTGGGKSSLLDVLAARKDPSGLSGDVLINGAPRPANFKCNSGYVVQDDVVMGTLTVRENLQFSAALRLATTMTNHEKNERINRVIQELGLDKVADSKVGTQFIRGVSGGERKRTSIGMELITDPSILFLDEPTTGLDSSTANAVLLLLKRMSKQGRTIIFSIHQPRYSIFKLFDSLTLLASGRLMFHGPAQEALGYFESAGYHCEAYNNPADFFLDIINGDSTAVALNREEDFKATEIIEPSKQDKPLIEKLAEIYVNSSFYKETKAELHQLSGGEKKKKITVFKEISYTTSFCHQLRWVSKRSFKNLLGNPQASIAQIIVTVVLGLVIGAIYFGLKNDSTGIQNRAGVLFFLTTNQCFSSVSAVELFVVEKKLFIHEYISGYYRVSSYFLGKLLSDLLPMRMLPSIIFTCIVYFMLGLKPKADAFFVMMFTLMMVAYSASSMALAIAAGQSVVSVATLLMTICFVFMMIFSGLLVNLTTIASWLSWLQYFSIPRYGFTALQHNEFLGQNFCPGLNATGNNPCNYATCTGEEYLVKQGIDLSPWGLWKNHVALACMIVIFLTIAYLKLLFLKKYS
Cytochrome P450 2C19 (Homo sapiens), sequence (P33261 whole entry, looked up): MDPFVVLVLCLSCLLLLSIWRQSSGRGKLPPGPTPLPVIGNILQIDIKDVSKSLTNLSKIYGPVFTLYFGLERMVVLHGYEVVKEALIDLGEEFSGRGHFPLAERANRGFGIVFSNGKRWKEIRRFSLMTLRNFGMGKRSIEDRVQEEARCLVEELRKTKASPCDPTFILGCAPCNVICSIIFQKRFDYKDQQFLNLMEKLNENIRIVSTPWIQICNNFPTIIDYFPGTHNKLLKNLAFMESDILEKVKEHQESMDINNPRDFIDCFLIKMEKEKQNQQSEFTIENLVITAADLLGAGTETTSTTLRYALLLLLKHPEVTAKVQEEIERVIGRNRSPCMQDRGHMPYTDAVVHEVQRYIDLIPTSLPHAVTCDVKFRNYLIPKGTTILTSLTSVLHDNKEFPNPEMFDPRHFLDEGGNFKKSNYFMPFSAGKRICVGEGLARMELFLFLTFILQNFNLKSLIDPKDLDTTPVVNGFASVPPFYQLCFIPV

Cn1c(-c2ccccc2)cc(-c2ccccc2)[n+]1C
outcome [1]: inactive | outcome [2]: inactive | outcome [3]: inactive | outcome [4]: inactive

CCOc1nc(C(Cl)(Cl)Cl)ns1
outcome [5]: inactive | outcome [6]: inactive | outcome [7]: inactive | AC50 [8]: 82.9 µM (active) and 70.4 µM (active) | outcome [9]: inactive | outcome [2]: inactive | outcome [3]: inactive | outcome [4]: inactive | outcome [10]: inactive

CN=C=S
outcome [11]: inactive | outcome [12]: inactive | outcome [5]: inactive | outcome [7]: inactive | outcome [9]: inactive | outcome [2]: inactive | outcome [13]: inactive | outcome [3]: inactive | outcome [14]: inactive | outcome [4]: inactive | AC50 [15]: 4.85 µM (active) | outcome [10]: inactive

Cc1cnc(C2=NC(C)(C(C)C)C(=O)N2)c(C(=O)O)c1 (stereo unspecified)
outcome [5]: inactive | outcome [16]: inactive | outcome [6]: inactive | outcome [8]: inactive | outcome [9]: inactive | outcome [2]: inactive | outcome [4]: inactive | outcome [15]: inactive

COP(=S)(OC)SCn1nnc2ccccc2c1=O
outcome [5]: inactive | AC50 [16]: 6.49 µM (active) | AC50 [6]: 6.68 µM (active) | AC50 [8]: 53.8 µM (active) | outcome [9]: inactive | outcome [2]: inactive | outcome [3]: inactive | outcome [4]: inactive | AC50 [15]: 0.448 µM (active)

CC(C)N1C(=O)c2ccccc2NS1(=O)=O
outcome [1]: inactive | outcome [7]: inactive | outcome [9]: inactive | outcome [2]: inactive | outcome [13]: inactive | outcome [17]: inactive | outcome [18]: inactive | outcome [4]: inactive | outcome [10]: inactive

Cc1nc(N(C)C)nc(OC(=O)N(C)C)c1C
outcome [5]: inactive | AC50 [16]: 4.32 µM (active) | AC50 [19]: 3.8 µM (active) | outcome [7]: inactive | outcome [9]: inactive | outcome [2]: inactive | AC50 [18]: 2.75 µM (active) | outcome [4]: inactive | AC50 [15]: 3.94 µM (active)

C=CCOC(=O)C(C)(C)OC(=O)c1cc(-n2c(=O)cc(C(F)(F)F)n(C)c2=O)ccc1Cl
outcome [1]: inactive | outcome [5]: inactive | outcome [16]: inactive | outcome [7]: inactive | outcome [9]: inactive | outcome [13]: inactive | outcome [17]: inactive | AC50 [15]: 0.32 µM (active)

Nc1cnn(-c2ccccc2)c(=O)c1Cl
outcome [5]: inactive | AC50 [19]: 9.27 µM (active) | outcome [2]: inactive | outcome [3]: inactive | outcome [15]: inactive

CC(C)N1C(=O)N(c2ccccc2)CSC1=NC(C)(C)C
outcome [5]: inactive | outcome [16]: inactive | outcome [7]: inactive | outcome [9]: inactive | outcome [2]: inactive | outcome [4]: inactive | AC50 [15]: 7.11 µM (active)

CS(=O)(=O)c1ccc(C(=O)C2C(=O)CCCC2=O)c([N+](=O)[O-])c1
outcome [1]: inactive | outcome [5]: inactive | AC50 [6]: 30.6 µM (active) | outcome [7]: inactive | outcome [8]: inactive | outcome [9]: inactive | outcome [2]: inactive | outcome [3]: inactive | outcome [4]: inactive

CC(C)(C)C(=O)C(Oc1ccc(Cl)cc1)n1cncn1 (stereo unspecified)
outcome [5]: inactive | AC50 [16]: 3.97 µM (active) | outcome [9]: inactive | outcome [2]: inactive | outcome [17]: inactive | AC50 [15]: 3.95 µM (active) | outcome [10]: inactive

OC(c1ccc(Cl)cc1)(c1ccc(Cl)cc1)C(Cl)(Cl)Cl
outcome [1]: inactive | outcome [5]: inactive | AC50 [6]: 43.8 µM (active) | outcome [7]: inactive | AC50 [8]: 6.74 µM (active) | outcome [2]: inactive | outcome [13]: inactive | AC50 [15]: 3.96 µM (active) | outcome [10]: inactive

COC(=O)NS(=O)(=O)c1ccc(N)cc1
outcome [1]: inactive | outcome [5]: inactive | outcome [16]: inactive | AC50 [6]: 20.2 µM (active) | outcome [7]: inactive | outcome [9]: inactive | outcome [2]: inactive | outcome [4]: inactive | outcome [15]: inactive | outcome [10]: inactive

O=c1n(Cl)c(=O)n(Cl)c(=O)n1Cl
outcome [5]: inactive | AC50 [6]: 22.5 µM (active) | outcome [8]: inactive | outcome [9]: inactive | outcome [2]: inactive | outcome [13]: inactive | AC50 [18]: 3.97 µM (active) | outcome [15]: inactive | outcome [10]: inactive

CCCCC(O)(Cn1cncn1)c1ccc(Cl)cc1Cl (stereo unspecified)
outcome [5]: inactive | AC50 [16]: 0.532 µM (active) | outcome [19]: inactive | outcome [2]: inactive | outcome [13]: inactive | outcome [4]: inactive | AC50 [15]: 2.08 µM (active)
